The entries come from a sample that favours hits as a whole.
KDM5B inhibitor – Primary screen for KDM5B Histone Demethylases FDH-coupled qHTS. Potency, µM (series often up to 57.7 µM), hits mostly inhibitors. KDM5B demethylase, FDH-coupled NADH fluorescence (FDH is formaldehyde dehydrogenase). hit rate 2.6% among 220,000. Lysine-specific demethylase 5B (Homo sapiens), Q9UGL1; active = well fitted inhibition curve with a large enough effect; note: 0% is about no effect; nearly all actives have a fitted effect of over 70% in size
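Compound dilutions met 200 nM (final) KDM5BΔAP for 10 min at room temperature before substrate addition. The substrate mix held 12.5 µM H3K4me3 with cofactors 25 µM α-ketoglutarate and 50 µM Fe²⁺. NADH signal gain over 30 min defined activity.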
Starred values were filed as active, the others as inactive; i = inactive. Potency is the fitted concentration of half-maximal effect.

SMILES	KDM5B inhibitor
N#Cc1ccc(S(=O)(=O)N2CCC(C(=O)N3CCCC3c3ccc4c(c3)OCCO4)CC2)cc1 (stereo not given)	i
Cc1cc(C(=O)NC2CCN(Cc3ccccc3)CC2)c2c(C)nn(-c3ccccc3)c2n1	i
O=C(CSc1nnc2ccc(-c3cccnc3)nn12)NC1CCCCC1	i
COc1ccc(OC(C)C(=O)NCc2nc(-c3cccc(C)c3)no2)cc1 (stereo not given)	i
CCOCC(=O)N[C@@H]1CN(c2ccncn2)C[C@H]1CN(C)C	i
CCOc1ccc(CC(=O)N[C@@H]2CN(c3ccncn3)C[C@H]2CN(C)C)cc1	i
CC(c1cccs1)N(C)Cc1cccnc1 (stereo not given)	i
CSC1=N/C(=C\c2cccc(OCc3ccccc3)c2)C(=O)S1	i
COc1ccc2cnn(CC(=O)N3CCN(c4ccccc4F)CC3)c(=O)c2c1OC	i
COc1cc(OC)c(NC(=O)N(C)CCc2noc(C(=O)NCc3ccccc3)n2)cc1Cl	i
Cc1cc(COc2ccccc2)oc1C(=O)N1C[C@@H]2CCN(C)[C@@H]2C1	i
COc1ccc(C(=O)N(Cc2cc3ccc(C)cc3[nH]c2=O)c2ccc(C)cc2)cc1OC	i
Cc1ccccc1NC(=O)c1nc(-c2ccccc2)oc1C	i
COc1ccccc1CC(C(=O)Nc1ccccc1C)c1nn[nH]n1 (stereo not given)	i
CN(C)C[C@@H]1CN(c2ncccn2)C[C@H]1NC(=O)c1ccccc1F	28µM*
CC(NC(=O)CC12CC3CC(CC(C3)C1)C2)c1ccncc1 (stereo not given)	i
CCOc1ccc2c(c1)C=C(C(=O)NCC(F)(F)F)CO2	i
O=C(OCC(=O)N1CCNC1=O)c1csc(NCc2ccccc2)n1	i
COc1ccc(NC(=O)CN(C)S(=O)(=O)c2cnc[nH]2)cc1	i
COc1ccc(C(NC(=O)c2sc(-c3ccsc3)nc2C)c2nccn2C)cc1 (stereo not given)	i
O=C(c1ccc2[nH]ccc2c1)N1CCC(N2C(=O)C3(CCCCC3)C2c2ccncc2)CC1 (stereo not given)	i
CCC(C)(C)C(=O)NCCc1noc(C2CC2)n1	i
O=C(NCCNC(=O)c1nc2ccccc2c(=O)[nH]1)c1ccc2ccccc2c1	i
CC(CCc1ccccc1)NC(=O)c1ccc2nccn2c1 (stereo not given)	35µM*
CCC(CN)Cc1ccccc1 (stereo not given)	i
SMILES	KDM5B inhibitor
O=C(CCc1cccc(F)c1)N1CCC(C(=O)O)(n2cccn2)CC1	i
Cc1ccc2oc(C(=O)Nc3cccc(Cl)c3C)cc(=O)c2c1	i
COc1ccc(C(=O)N[C@@H]2CN(C(=O)Nc3ccc(OC(F)(F)F)cc3)CCC[C@H]2O)cc1	i
COc1ccc(OC)c(-c2ccc3ncn(-c4ccc(F)cc4F)c(=O)c3n2)c1	i
Cc1ccccc1C(=O)Oc1ccc2c(=O)c(-c3ccccc3)coc2c1	i
O=C(C1CCN(C(=O)N2CC3CC(C2)[C@H]2CCCC(=O)N2C3)CC1)N1CCCCC1 (stereo not given in full)	i
CC1=C[C@@H](CNC(=O)C2CCC2)[C@H](C(C)C)C[C@H]1Cc1nc2ccc(F)cc2[nH]1	i
CC(O)CNS(=O)(=O)c1cc(C(=O)O)ccc1Br (stereo not given)	i
O=C1COc2ccc(-c3ccccc3)nc2CN1Cc1ccccc1F	i
CCc1ccc2oc(=O)cc(-c3cc4cccc(OC)c4o3)c2c1	i
CCNC(=O)c1cccnc1OC1CCN(C(=O)c2ccccc2)C1 (stereo not given)	i
Cn1c(=O)c2c(nc(NC(CO)CO)n2Cc2ccc(Br)cc2)n(C)c1=O	i
CN1[C@@H](CCC(=O)NCc2ccco2)CNC(=O)[C@H]2NCC[C@H]21	i
CCCCN(CC)C(=O)c1cc2c(C)cc(C)c(C)c2[nH]1	i
COc1cccc(-c2nc(-c3c(C)noc3C)cc3cc(C)oc23)c1	35µM*
CCn1cc(-c2cc3c(cn2)CN(CCc2ccccc2)CCN3)cn1	35µM*
Cc1ccc2cccc(OCCNC(=O)C3NCCc4[nH]cnc43)c2n1 (stereo not given)	14µM*
CC1=C[C@@H](CNC(=O)C(C)(C)C)[C@H](C(C)C)C[C@H]1CC(=O)N1CCN(c2ccccn2)CC1	20µM*
COc1cccc(/C=C/C(=O)Nc2cccc(CO)c2)c1	i
O=C(N[C@@H]1CN(Cc2ccccc2)C[C@H]1CO)c1ncccn1	i
Cc1ccc(/C=N/O)o1	i
Cn1ncc(N2CCC(CNC(=O)c3ccccc3-n3cncn3)C2)cc1=O (stereo not given)	i
Cc1ccccc1CN1CCN(S(=O)(=O)c2cn(C)nc2C)CC1	i
CCc1noc(-c2cccn3c(CNC(=O)c4ccccc4)nnc23)n1	28µM*
Cc1ccc(-c2nc3cnccn3c2NCCC(=O)O)cc1	28µM*
Cc1cccc(C)c1-c1nc(C(=O)NCc2cccnc2)n2ccccc12	25µM*
COc1ccc2[nH]c3c(c2c1)CCNC31CCN(Cc2ccc(C)o2)CC1	20µM*
